# Experimental data from article PMC5795388.
# What was measured:
# Assay in all cases: cross-link between two proteins; cross-linking mass spectrometry
# ADP/ATP translocase 1 = ADP/ATP translocase 1 (UniProt P48962)
# [1] = biological target: Cytochrome b-c1 complex subunit 6, mitochondrial (UniProt P99028)
# [2] = biological target: Cytochrome c oxidase subunit 6C (UniProt Q9CPQ1)
# [3] = biological target: Cytochrome c oxidase subunit 7B, mitochondrial (UniProt P56393)
# [4] = biological target: Cytochrome c oxidase subunit FA4 (UniProt Q62425)
# [5] = biological target: FAST kinase domain-containing protein 2, mitochondrial (UniProt Q922E6)
# [6] = biological target: Methylglutaconyl-CoA hydratase, mitochondrial (UniProt Q9JLZ3)
# [7] = biological target: NADH dehydrogenase [ubiquinone] flavoprotein 1, mitochondrial (UniProt Q91YT0)
# [8] = biological target: MICOS complex subunit Mic26 (UniProt Q9DCZ4)
# [9] = biological target: Cytochrome b-c1 complex subunit 8 (UniProt Q9CQ69)
# [10] = biological target: NADH dehydrogenase [ubiquinone] 1 beta subcomplex subunit 10 (UniProt Q9DCS9)
# [11] = biological target: Heat shock protein 75 kDa, mitochondrial (UniProt Q9CQN1)
# Protein FAM162A = Protein FAM162A (UniProt Q9D6U8)
# [12] = biological target: MICOS complex subunit Mic19 (UniProt Q9CRB9)
# [13] = biological target: MICOS complex subunit Mic60 (UniProt Q8CAQ8)
# Chain of MICOS complex subunit Mic60 (Q8CAQ8 whole entry, one chain of several): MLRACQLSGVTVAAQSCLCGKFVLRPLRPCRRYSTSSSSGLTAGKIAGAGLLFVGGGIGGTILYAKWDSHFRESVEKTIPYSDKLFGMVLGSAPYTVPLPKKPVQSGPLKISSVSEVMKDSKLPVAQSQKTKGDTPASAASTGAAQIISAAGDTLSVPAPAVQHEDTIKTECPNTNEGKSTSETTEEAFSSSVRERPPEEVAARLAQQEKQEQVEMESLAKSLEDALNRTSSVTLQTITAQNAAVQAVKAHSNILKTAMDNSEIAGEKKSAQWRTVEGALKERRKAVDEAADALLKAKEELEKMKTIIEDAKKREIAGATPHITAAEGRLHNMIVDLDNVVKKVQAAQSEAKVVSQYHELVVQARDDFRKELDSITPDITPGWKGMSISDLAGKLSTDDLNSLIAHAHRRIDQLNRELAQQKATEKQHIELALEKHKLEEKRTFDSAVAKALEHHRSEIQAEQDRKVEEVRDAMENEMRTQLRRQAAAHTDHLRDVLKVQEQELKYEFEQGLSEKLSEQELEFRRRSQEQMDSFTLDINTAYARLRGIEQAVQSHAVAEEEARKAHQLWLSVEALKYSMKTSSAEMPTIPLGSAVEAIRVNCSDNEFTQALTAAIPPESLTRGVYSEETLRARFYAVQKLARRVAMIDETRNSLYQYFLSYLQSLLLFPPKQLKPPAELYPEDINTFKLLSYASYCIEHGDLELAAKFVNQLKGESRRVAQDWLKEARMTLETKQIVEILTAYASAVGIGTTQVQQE
# Chain of NADH dehydrogenase [ubiquinone] 1 beta subcomplex subunit 10 (Q9DCS9 whole entry, one chain of several): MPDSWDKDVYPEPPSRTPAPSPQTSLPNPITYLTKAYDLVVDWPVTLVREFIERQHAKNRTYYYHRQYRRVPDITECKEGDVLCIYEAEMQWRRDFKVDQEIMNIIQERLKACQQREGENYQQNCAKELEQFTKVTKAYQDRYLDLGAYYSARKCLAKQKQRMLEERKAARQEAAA
# Chain of FAST kinase domain-containing protein 2, mitochondrial (Q922E6 whole entry, the tested form may be a part): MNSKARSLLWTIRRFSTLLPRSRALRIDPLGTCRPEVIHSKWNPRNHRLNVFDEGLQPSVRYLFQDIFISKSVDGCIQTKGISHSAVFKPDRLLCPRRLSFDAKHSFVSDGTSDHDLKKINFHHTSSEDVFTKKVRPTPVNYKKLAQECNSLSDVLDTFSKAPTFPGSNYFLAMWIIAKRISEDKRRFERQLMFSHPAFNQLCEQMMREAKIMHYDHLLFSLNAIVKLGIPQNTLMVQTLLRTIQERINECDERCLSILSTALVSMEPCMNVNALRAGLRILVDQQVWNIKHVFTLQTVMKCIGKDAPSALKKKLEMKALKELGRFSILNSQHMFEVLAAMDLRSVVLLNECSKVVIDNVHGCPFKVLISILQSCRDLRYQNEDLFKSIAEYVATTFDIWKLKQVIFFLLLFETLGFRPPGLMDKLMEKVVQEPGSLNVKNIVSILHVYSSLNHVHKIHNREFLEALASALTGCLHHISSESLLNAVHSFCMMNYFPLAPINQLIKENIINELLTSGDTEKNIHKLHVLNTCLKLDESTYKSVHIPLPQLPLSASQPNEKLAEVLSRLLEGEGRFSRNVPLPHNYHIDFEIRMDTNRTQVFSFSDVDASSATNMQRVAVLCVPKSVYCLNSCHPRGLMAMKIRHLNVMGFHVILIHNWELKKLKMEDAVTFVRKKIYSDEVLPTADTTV
# Chain of Cytochrome c oxidase subunit FA4 (Q62425 whole entry, the tested form may be a part): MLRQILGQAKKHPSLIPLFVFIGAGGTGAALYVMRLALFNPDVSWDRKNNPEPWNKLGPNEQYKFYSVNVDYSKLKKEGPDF
# Chain of Cytochrome b-c1 complex subunit 8 (Q9CQ69 whole entry, one chain of several): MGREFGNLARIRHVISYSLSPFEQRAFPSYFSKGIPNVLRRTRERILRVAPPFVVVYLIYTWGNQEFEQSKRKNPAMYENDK
# Chain of MICOS complex subunit Mic19 (Q9CRB9 whole entry, one chain of several): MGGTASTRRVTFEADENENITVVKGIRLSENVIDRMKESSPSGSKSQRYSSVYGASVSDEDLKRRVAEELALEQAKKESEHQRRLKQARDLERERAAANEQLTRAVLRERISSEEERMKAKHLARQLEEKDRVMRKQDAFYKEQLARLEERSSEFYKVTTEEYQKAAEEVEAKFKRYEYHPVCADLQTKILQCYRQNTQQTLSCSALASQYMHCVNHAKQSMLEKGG
# Chain of Heat shock protein 75 kDa, mitochondrial (Q9CQN1 whole entry): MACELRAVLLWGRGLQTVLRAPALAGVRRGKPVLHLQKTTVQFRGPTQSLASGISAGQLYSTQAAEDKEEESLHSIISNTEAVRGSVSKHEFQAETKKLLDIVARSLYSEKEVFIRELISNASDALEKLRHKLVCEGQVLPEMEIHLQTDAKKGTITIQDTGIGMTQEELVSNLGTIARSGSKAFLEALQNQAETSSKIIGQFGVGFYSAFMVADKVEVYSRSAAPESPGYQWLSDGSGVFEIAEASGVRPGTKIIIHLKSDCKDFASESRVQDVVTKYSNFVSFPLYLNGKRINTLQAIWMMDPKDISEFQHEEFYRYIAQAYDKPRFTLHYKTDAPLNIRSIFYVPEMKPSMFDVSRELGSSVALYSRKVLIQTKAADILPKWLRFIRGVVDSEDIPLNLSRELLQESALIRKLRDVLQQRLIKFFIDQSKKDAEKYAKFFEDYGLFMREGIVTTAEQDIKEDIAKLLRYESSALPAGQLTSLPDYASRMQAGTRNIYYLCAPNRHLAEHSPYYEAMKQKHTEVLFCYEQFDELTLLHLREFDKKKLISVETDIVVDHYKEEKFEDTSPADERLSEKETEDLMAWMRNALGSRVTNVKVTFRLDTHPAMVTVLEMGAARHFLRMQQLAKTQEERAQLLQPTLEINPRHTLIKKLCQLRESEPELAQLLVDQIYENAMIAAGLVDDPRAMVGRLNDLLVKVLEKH
# Chain of Cytochrome b-c1 complex subunit 6, mitochondrial (P99028 whole entry, one chain of several): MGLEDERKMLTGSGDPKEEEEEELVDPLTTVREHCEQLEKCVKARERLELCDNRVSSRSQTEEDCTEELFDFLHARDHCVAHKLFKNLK
# Chain of Stress-70 protein, mitochondrial, P38647 (P38647 whole entry): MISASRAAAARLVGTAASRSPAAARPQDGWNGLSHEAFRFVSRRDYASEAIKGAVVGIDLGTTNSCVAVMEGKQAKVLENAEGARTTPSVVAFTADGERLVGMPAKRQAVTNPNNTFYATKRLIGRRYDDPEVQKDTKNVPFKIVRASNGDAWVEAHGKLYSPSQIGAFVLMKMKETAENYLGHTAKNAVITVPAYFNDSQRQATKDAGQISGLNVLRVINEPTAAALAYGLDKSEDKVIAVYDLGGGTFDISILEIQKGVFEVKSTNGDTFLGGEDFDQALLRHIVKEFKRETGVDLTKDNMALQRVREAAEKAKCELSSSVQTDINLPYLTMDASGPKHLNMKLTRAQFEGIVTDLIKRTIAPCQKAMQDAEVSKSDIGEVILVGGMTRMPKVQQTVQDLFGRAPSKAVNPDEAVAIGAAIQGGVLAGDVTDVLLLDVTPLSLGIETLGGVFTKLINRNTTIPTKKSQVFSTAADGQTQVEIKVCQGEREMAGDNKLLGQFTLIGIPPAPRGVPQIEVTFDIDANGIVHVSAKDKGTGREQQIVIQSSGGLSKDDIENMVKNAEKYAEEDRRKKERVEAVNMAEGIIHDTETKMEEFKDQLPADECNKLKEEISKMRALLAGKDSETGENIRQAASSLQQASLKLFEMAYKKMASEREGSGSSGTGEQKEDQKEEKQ
# Chain of Cytochrome c oxidase subunit 7B, mitochondrial (P56393 whole entry): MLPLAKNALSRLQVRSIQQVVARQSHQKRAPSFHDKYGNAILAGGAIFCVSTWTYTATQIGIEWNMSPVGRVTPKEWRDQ
# Chain of MICOS complex subunit Mic26 (Q9DCZ4 whole entry, one chain of several): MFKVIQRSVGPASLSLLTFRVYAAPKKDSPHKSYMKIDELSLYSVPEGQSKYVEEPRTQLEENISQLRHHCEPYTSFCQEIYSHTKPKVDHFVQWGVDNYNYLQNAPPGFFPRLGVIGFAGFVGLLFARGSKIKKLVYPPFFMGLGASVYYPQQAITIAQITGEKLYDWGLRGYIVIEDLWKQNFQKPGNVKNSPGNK
# Chain of Protein FAM162A (Q9D6U8 whole entry): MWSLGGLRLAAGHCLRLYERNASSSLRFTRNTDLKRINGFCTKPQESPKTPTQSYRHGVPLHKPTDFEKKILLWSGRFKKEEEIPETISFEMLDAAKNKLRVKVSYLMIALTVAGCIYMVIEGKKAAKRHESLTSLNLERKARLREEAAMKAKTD
# Chain of NADH dehydrogenase [ubiquinone] flavoprotein 1, mitochondrial (Q91YT0 whole entry): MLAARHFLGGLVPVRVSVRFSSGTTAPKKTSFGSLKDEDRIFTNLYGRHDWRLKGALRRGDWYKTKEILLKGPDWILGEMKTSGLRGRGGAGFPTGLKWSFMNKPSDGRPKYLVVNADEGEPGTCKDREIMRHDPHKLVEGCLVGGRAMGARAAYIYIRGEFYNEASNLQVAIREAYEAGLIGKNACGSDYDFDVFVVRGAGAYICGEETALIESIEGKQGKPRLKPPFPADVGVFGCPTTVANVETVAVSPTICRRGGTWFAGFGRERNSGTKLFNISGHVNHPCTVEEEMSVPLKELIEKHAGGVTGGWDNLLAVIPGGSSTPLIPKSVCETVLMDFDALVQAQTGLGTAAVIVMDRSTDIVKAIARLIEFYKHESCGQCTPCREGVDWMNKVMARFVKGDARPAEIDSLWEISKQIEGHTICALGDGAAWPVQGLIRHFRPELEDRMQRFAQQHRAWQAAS
# Chain of Cytochrome c oxidase subunit 6C (Q9CPQ1 whole entry): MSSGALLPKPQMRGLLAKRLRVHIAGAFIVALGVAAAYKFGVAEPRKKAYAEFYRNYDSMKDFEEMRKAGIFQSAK
# Chain of ADP/ATP translocase 1 (P48962 whole entry): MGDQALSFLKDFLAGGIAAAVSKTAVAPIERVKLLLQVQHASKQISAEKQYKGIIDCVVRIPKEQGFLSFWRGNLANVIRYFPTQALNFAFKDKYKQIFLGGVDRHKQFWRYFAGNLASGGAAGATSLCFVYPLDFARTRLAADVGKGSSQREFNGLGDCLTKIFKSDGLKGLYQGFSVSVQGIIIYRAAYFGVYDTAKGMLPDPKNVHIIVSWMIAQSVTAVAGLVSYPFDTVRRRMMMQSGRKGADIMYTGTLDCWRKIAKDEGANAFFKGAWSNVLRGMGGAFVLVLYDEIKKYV
substance,measurement,setting,value
"Cytochrome c oxidase subunit 4 isoform 1, mitochondrial, P19783",listed as a hit,ADP/ATP translocase 1,yes
same,listed as a hit,[1],yes
same,listed as a hit,[2],yes
same,listed as a hit,[3],yes
same,listed as a hit,[4],yes
same,listed as a hit,[5],yes
same,listed as a hit,[6],yes
same,listed as a hit,[7],yes
"MICOS complex subunit Mic60, Q8CAQ8",listed as a hit,[8],yes
"Cytochrome b-c1 complex subunit 6, mitochondrial, P99028",listed as a hit,[9],yes
same,listed as a hit,[10],yes
"NADH dehydrogenase [ubiquinone] 1 beta subcomplex subunit 4, Q9CQC7",listed as a hit,[10],yes
"Stress-70 protein, mitochondrial, P38647",listed as a hit,[11],yes
"Cytochrome c oxidase subunit 6C, Q9CPQ1",listed as a hit,Protein FAM162A,yes
"MICOS complex subunit Mic27, Q78IK4",listed as a hit,[12],yes
same,listed as a hit,[13],yes
